The structures appear in SMILES notation. This is part of a sample that, as a whole, favours compounds with a hit. Of some 83,000 tested, about 20% had one in any assay.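 Growth was measured after 48 h exposure to one concentration of compound in 96-well plates. Values under 10 count as active.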 Unmarked numbers belong to inactive results. The source made the active and inactive calls. *1 amine or outer side, *2 acyl side, *3 side chain or, on linkers, in order; H or OH if unused. Where a SMILES comes first, the peptide text is derived from it. Bridges are numbered along the chain shown (N, C = ends). Roman numbers before positions name the chains, in order. [ ]: non-standard residue; d: D form. The star is where a group is joined. Actinocin(1to9) = Cc1c2oc3c(C)ccc(C(=O)[*:2])c3nc-2c(C(=O)[*:1])c(N)c1=O; X5 = CCC(=O)CC1CC(C)CC(C(=O)[*:2])N1[*:1]; NMeV = CN[CH](C(=O)O)C(C)C; X4 = CCCCCCCCC(C)C(=O)*; Aib = CC(C)(N)C(=O)O; X6 = CC(CN(C)CCO)N*; Sar = CNCC(=O)O

This test deals with U251 CNS. The experiment in a line: NCI-60 one-dose screen, 48 h (100 = growth as untreated, 0 = no growth, -100 = all killed). The following applies: 10 µM unless noted. As for the experimental part: Growth inhibition of the U251 human tumor cell line is measured as a screen for anti-cancer activity. Cells are grown in 96 well plates and exposed to the test compound for 48 hours. Compounds are tested at a single concentration, which is 10^-5 M for most compounds. The reported endpoint is percent growth (GI% or GIPRCNT), where numbers from 0 - 100% represent growth inhibition, and numbers from -100% - 0 represent cell death. For example, a value of 40 represents 60% growth inhibition. A value of 0 means no net growth occurred over the course of the experiment. A value of -40 indicates 40% of cells at the beginning of the experiment died by the end of the experiment. A value of -100 means all cells are dead at the end of the experiment.
NCI-60 Human Tumor Cell Lines Screen was performed using the standard one-dose NCI protocol, which is described in more detail at https://dtp.cancer.gov/discovery_development/nci-60/default.htm.
Compounds with GIPRCNT values below 10 were considered active. Activity score was based on GIPRCNT using the following formula: […]
Score is 0 for GIPRCNT values of 100 or above, 50 for GIPRCNT values of 0, and 100 for GIPRCNT values of -100.
Regarding `Clc1ccccc1C(c1ccccc1)(c1ccccc1)n1ccnc1`, the growth was 42%.
As to `C(=N\Nc1ccc2ccccc2n1)/c1ccccn1`, the growth was 10.1%.
As for `COc1c(C)c2c(c(O)c1C/C=C(\C)CCC(=O)O)C(=O)OC2`, the figure is 18.3%; as for `CCSc1nc2ccccc2o1`, 101%; as for `Cc1nc(Sc2nc3ccc([N+](=O)[O-])cc3s2)sc1C`, 27.2%.
For `O=C1C=CC(=O)N1c1cc(Cl)c(Cl)cc1Cl` the value was 101%.
Turning to `O=C(CCl)N1c2ccccc2Sc2c1ccc1ccccc21`, the growth is 63.8%.
As to `O=C(NOC(=O)c1ccccc1)c1ccccc1`, the growth is 105%.
For `CN1CCC(c2ccccc2)(c2ccccc2)C(=O)C1` the value was 91.3%; for `Cc1ccccc1NC(=O)Cc1csc2[n+]1C(=O)/C(=C/c1ccc([N+](=O)[O-])cc1)S2`, 92.2%.
As to `Nc1cccc2cccc([N+](=O)[O-])c12`, the growth was 101%.
As for `CCOc1ccc2c(c1)/C(=C\C=C\C1CC(C)C3CC(OCC)CCC3N1CC)CC(C)N2CC` (stereo not given), the growth is 6.59% (active).
As to `CCN(CC)CC(O)CNc1ccc(NCC2CO2)c2c1C(=O)c1ccccc1C2=O` (stereo not given), the growth is -51.8% (active).
As for `Cc1cc(C(=O)c2ccc(Cl)cc2)ccc1O`, the figure is 101%.
For `CCCCC(C=O)(C=C=C(C)C)CC` (stereo not given) the value was 96.8%.
In the case of `OC(c1cc(-c2ccc(Cl)cc2)nc2c(Cl)cccc12)C1CCCCN1` (stereo not given), the growth was -89% (active).
For `CN1CSC(=S)N(Cc2ccccc2)C1` the value was 100%; for `Oc1ccc(Nc2ccc3ccccc3c2)cc1`, 67.5%.
As for `O=C(CBr)c1ccc(OC(=O)c2ccccc2)cc1`, the figure is 95.5%; as for `O=C(c1ccccc1)C(Br)[N+](=O)[O-]` (stereo not given), 84.2%.
As for `N#CCc1cccc2ccccc12`, the figure is 108%; as for `N=C1C=C(N)C(=O)c2ccccc21`, -72.1% (active); as for `CCCCCCCCC(C)C(=O)N1CCCC1C(=O)N1C(CC(=O)CC)CC(C)CC1C(=O)NC(C)C(=O)NC(C)(C)C(=O)NC(C)(C)C(=O)NC(C(=O)NC(C)C(=O)NC(C)(C)C(=O)NC(C)(C)C(=O)NC(C)CN(C)CCO)C(C)CC` (stereo not given) (X4-P[X5]A[Aib][Aib]IA[Aib][Aib]-X6; configuration not given here), -67.3% (active).
Consider `Oc1ccc2ccccc2c1N=Nc1ccccn1`, for which the growth was 30.5%.
As for `CCCCCCCCC(=O)OCCCC(CCC(CCC1CCCO1)OC(=O)CCCCCCCC)OC(=O)CCCCCCCC` (stereo not given), the figure is 106%; as for `S=C1SCN(Cc2cccs2)CN1Cc1cccs1`, 95.6%.
As for `S=C=Nc1ccc(N2CCOCC2)cc1`, the figure is 97.6%; as for `CCC(C)C1NC(=O)C(NC(=O)c2c3nc4c(C(=O)NC5C(=O)NC(C(C)CC)C(=O)N6CCCC6C(=O)N(C)CC(=O)N(C)C(C(C)C)C(=O)OC5C)ccc(C)c4oc-3c(C)c(=O)c2N)C(C)OC(=O)C(C(C)C)N(C)C(=O)CN(C)C(=O)C2CCCN2C1=O` (stereo not given) (I: TIP[Sar][NMeV] / II: TIP[Sar][NMeV]; ester I:1-I:C, II:1-II:C; linker I:N-II:N via Actinocin(1to9); configuration not given here), 1.81% (active); as for `O=[N+]([O-])C=C(c1ccccc1)c1ccccc1`, 80.1%.
For `CCOc1ccc(Nc2nc3c(s2)C(=O)c2ccccc2C3=O)cc1` the value was 78.9%; for `COC(=O)c1cc([N+](=O)[O-])cc([N+](=O)[O-])c1Cl`, 9.52% (active).
In the case of `CC1(C)OCC(COC(c2ccccc2)(c2ccccc2)c2ccccc2)O1` (stereo not given), the growth was 95.3%.
As to `NNc1ccc(Cl)cc1Cl`, the growth is 76.4%.
For `O=C(c1ccccc1)C(Br)C(Br)c1ccccc1` (stereo not given) the value was 68.6%; for `O=C1C=Cc2ccccc2/C1=C/c1nc(-c2ccccc2)oc1O`, 95%.
For `S=c1[nH]c2cc(Cl)ccc2s1` the value was 101%.
As for `CC1=CC(=NC(=O)CBr)C=C/C1=N\S(=O)(=O)c1ccccc1`, the figure is 67.3%; as for `CCCN(CCC)C(=O)c1ccc(C)cc1`, 85.5%.
As for `CCCCCCCCCCCC1=NCCCN1CCCC`, the growth was 100%.
As for `CCOC(=O)c1[nH]c(C#N)c(C(=O)OCC)c1C`, the figure is 99.1%.

These data come from PubChem BioAssay (NCI).
